From PubChem BioAssay come the findings set out here.

Values without a mark were called inactive. The source made the active and inactive calls.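 The calls were made as follows: active = compounds that lower viability of the colon cancer cells in the luminescence readout, with no numeric limit stated; inactive = the rest.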

The nature of the test: CellTiter-Glo luminescent readout of SW480 viability loss, NPC library primary (AID 1117343). As to conditions: CellTiter-Glo luminescence; at 20 µM (top of the series). On the technique in general: In ATP-based viability assays light output follows the ATP content of the culture.
On to `CC12CC3CC(C)(C1)CC(N)(C3)C2`, for which the viability decrease (inhibition) is 14.2%. In the case of `CC(=O)OCC(CCn1cnc2cnc(N)nc21)COC(C)=O` it was 15.5%; in that of `S=c1nc[nH]c2nc[nH]c12`, 107% (active); in that of `Oc1c(Cl)cc(Cl)c2cccnc12`, 111% (active). In the case of `CC1=NS(=O)(=O)c2cc(Cl)ccc2N1` it was 8.5% (active); in that of `OC(Cn1cncn1)(Cn1cncn1)c1ccc(F)cc1F`, 7.1%. As for `NCCc1ccc(O)c(O)c1`, the viability decrease (inhibition) was 79.9% (active). With `CN=C(NC#N)NCCSCc1nc[nH]c1C` the figure was 36.9%; with `COc1c(N2CCNC(C)C2)c(F)cc2c(=O)c(C(=O)O)cn(C3CC3)c12` (centres undefined), -16.2%; with `CC1COc2c(N3CCN(C)CC3)c(F)cc3c(=O)c(C(=O)O)cn1c23` (centres undefined), -9.6%. Regarding `O=C(C1CCCCC1)N1CC(=O)N2CCc3ccccc3C2C1` (centres undefined), the viability decrease (inhibition) was 19.5%. With `CCc1cc(C(N)=S)ccn1` the figure was 6.3%; with `CC1=C(/C=C/C(C)=C/C=C/C(C)=C/C(=O)O)C(C)(C)CCC1`, 142% (active). As for `CCCCNc1cc(C(=O)O)cc(S(N)(=O)=O)c1Oc1ccccc1`, the viability decrease (inhibition) is 2.4%. In the case of `O=c1[nH]cnc2[nH]ncc12` it was 25%. In the case of `O=C1c2c(O)ccc(O)c2C(=O)c2c(NCCNCCO)ccc(NCCNCCO)c21` it was 102% (active). Regarding `O=C(O)c1cc(=O)c2c(OCC(O)COc3cccc4oc(C(=O)O)cc(=O)c34)cccc2o1`, the viability decrease (inhibition) was 19.3%. With `CC(C)C(=O)Nc1ccc([N+](=O)[O-])c(C(F)(F)F)c1` the figure was 40.5%. As for `CC(COc1ccccc1)N(CCCl)Cc1ccccc1` (centres undefined), the viability decrease (inhibition) is 13%.
